GoLoco inh red: RGS12 GoLoco-Gai1 interaction inhibition; Potency, µM (titrated, usually from 61.6 µM), inactives show at the top dose activity, negative = inhibition, actives largely listed as inhibitors; actives 0.44% (n = 230,000); Gai1:RGS12 GoLoco peptide FP, rhodamine, 10 min; P63096; AID 880; active means well fitted inhibition curve with a large enough effect, not every such curve was filed as active; inactive means no such curve, though single readings can be large or run the other way; further: nearly all actives have a fitted effect of over 30% in size
TexasRed fluor: Texas Red fluorescence interference in TRb-SRC2 counter-screen. actives 0.29% (n = 280,000). Potency, µM (series often up to 106 µM), inactives show at the top dose fluorescence change, negative = quenching. TRb/SRC2 Texas Red total fluorescence interference; active means well fitted curve in either direction with a large enough effect; inconclusive means small, poorly fitted or top-dose-only effect
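Flags fluorescent or light-absorbing compounds by total fluorescence, S + 2P, at 555 nm excitation and 632 nm emission. Mixture: 20 nM Texas Red SRC2 peptide, 0.6 uM human TRb LBD, 1 uM T3, 5% DMSO; compound exposure 5 h at ambient temperature.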
TRb-SRC2 inh: disrupts binding of human TR beta to SRC2 | P10828 | TRbeta-SRC2 peptide binding, fluorescence polarization; receptor liganded with 1 µM T3 | Potency, µM (top dose mostly 106 µM), for the others: at the top dose activity change, negative = inhibition, usual class: inhibitors | actives 0.065% (n = 280,000);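 further: plate controls were bound peptide for no effect and peptide without receptor for full effect; nearly all actives have a fitted effect of over 50% in size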
Target sequence (P10828 whole entry, looked up): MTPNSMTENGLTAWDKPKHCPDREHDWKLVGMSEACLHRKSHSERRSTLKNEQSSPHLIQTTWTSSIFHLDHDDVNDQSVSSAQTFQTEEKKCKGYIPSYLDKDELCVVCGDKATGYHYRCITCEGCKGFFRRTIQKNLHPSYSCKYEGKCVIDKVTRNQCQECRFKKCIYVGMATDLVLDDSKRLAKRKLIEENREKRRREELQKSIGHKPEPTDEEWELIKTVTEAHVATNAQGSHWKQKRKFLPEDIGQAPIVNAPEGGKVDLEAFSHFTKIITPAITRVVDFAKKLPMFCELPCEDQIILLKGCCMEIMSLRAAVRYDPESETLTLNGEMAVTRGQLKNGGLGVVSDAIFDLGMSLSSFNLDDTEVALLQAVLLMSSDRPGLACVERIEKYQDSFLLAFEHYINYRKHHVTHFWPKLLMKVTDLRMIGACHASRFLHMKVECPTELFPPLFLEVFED
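Human TRb ligand-binding domain (0.6 uM) is mixed with 20 nM Texas Red SRC2 peptide and 1 uM T3; after compound addition and 5 hr at ambient temperature, polarization is measured and normalized to unbound and bound controls.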
Tau ThT inhib: inhibitors of human tau fibril formation, thioflavin T binding; actives 2.1% (n = 270,000); AID 1460; recombinant tau K18 P301L, heparin-induced fibrillization, ThT fluorescence; Potency, µM (top dose mostly 57.4 µM), for inactives: at the highest dose activity, negative = inhibition, actives largely listed as inhibitors; P10636; further: nearly all actives have a fitted effect of over 55% in size
Target sequence (P10636 561-689 P618L limits assumed): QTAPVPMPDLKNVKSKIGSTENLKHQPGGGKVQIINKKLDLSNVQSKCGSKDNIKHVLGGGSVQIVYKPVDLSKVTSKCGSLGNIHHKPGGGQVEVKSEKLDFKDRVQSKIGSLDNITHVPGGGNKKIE
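Fibril formation assay: tau K18 P301L at 15 uM with trace Alexa 594 label, heparin inducer 20 uM, pH 7 sodium acetate buffer, 37 C for 6 hr; endpoint ThT signal.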
Tau fibril FP: blocks human tau fibril formation measured by polarization; actives 0.39% (n = 280,000); Potency, µM (top dose mostly 57.7 µM), inactives show at the top dose activity, negative = inhibition, hits mostly inhibitors; K18 P301L tau heparin fibrillization, Alexa594 FP, 6 h; further: nearly all actives have a fitted effect of over 55% in size
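Recombinant K18 P301L […], labeled with Alexa 594 at 0.24 uM over 15 uM unlabeled; heparin inducer 20 uM final; 37 C, 6 hr; FP endpoint.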
Tau fluor cs: counter-screen for tau fibril formation inhibitors; AID 1463; tau K18 P301L (four-repeat tau fragment) Alexa594 fluorescence, heparin fibrillization; Potency, µM (top dose mostly 57.7 µM), for the others: at the highest dose activity change, negative = decrease; actives 0.93% (n = 280,000); further: nearly all actives have a fitted effect of over 55% in size
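Human K18 P301L tau (15 uM unlabeled plus 0.24 uM Alexa 594-labeled, final) in 100 mM sodium acetate pH 7 was mixed with compound and 20 uM heparin and incubated 6 hr at 37 C.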
* hit, by the source's call; ? = inconclusive; / = no result given; [ ] = dose if it differs, or a comment. Only some compounds are listed: those with a hit (about 3.2% of all), similar ones and a draw of the others. Unless noted, the call rests on the fitted dose curve; in most records, active means well fitted curve in the direction sought with a large enough effect; inconclusive means small, poorly fitted or top-dose-only effect, or another doubt; inactive means no such curve, though single readings can be large; an effect the other way counts as inactive or inconclusive. Unless noted, on the % scale 0 is the no-effect control and ±100 the full control effect; potency means the concentration at half of the fitted maximal effect.

SMILES	GoLoco inh red	TexasRed fluor	TRb-SRC2 inh	Tau ThT inhib	Tau fibril FP	Tau fluor cs
CN1CCN(c2ncnc3c2[nH]c2ccc(F)cc23)CC1	4.6%	-1.5%	2.4%	-5.1%	9.3%	-5.0%
Nc1c(S(=O)(=O)O)cc(Nc2ccc(Nc3nc(Cl)nc(Nc4ccc(S(=O)(=O)O)cc4)n3)c(S(=O)(=O)O)c2)c2c1C(=O)c1ccccc1C2=O	3.6%	22.4µM*[quencher]	9.8%	3.98µM*	10µM*	2.82µM*[quencher]
Cc1nc(Nc2ccc(Cl)cc2Cl)sc1C(=O)Nc1ccccc1	0.2%	-4.4%	1.2%	?	-15.6%	?
CC(=O)Nc1ccc(N=Cc2c(O)c(C(=O)Nc3ccccc3)cc3ccccc23)cc1	14.1µM*	0.4%	-4.6%	12.6µM*	?	-26.5%
C=CCn1c(P(=O)(O)c2ccccc2)nc2ccccc21	5.62µM*	2.4%	4.8%	1.5%	3.1%	-0.2%
COC(=O)C1=C(C(=O)OC)[C@@H]2Nc3ccccc3[C@@]23C[C@@H](C(=O)OC)N(S(=O)(=O)c2ccc(OC)cc2)C3=N1	4.0%[14.2 µM]	-3.5%[11.2 µM]	2.1%[11.2 µM]	-12.7%[11.5 µM]	2.4%[11.6 µM]	-19.4%[11.6 µM]
O=C1C(c2[nH]c3ccc(S(=O)(=O)O)cc3c2O)=Nc2ccc(S(=O)(=O)O)cc21	-32.9%	?	-11.0%	8.91µM*	?	-22.2%
CC1(C)CC(=O)C2=C(C1)NC1=C(C(=O)c3ccccc31)C2c1ccc(O)cc1 (stereo unspecified)	5.0%	-6.4%	-1.1%	17.8µM*	13.9%	?
CC1(C)C(=O)NC(=O)N1CO	/	1.5%[201 µM]	12.8%[201 µM]	/	/	/
Cc1nc(N2CCOCC2)c2nc(-c3ccccc3)n(CCCN3CCOCC3)c2n1	4.5%	-2.5%	3.9%	-12.7%	-1.6%	-15.2%
CCOC(=O)CNc1ccc2c(c1)OCO2	-2.0%	-1.7%	-21.7%	31.6µM*	?	-28.4%
COc1cc(OC)c(N(C)S(=O)(=O)c2cccc(C(=O)OCC(=O)c3c[nH]c4ccccc34)c2)cc1Cl	4.0%	2.8%	-3.6%	9.9%	12.6µM*	?
CCC/C=C/C1C(=O)C2OC2C2(OCC(CC)(CC)CO2)C1CO (stereo unspecified)	/	-1.4%[11.2 µM]	3.0%[11.2 µM]	?	8.7%[11.6 µM]	-2.2%[11.6 µM]
COc1cc(NC(=O)c2cc(S(=O)(=O)N3CCc4ccccc43)cn2C)cc(OC)c1OC	/	-0.2%	-6.9%	-3.9%	13.7%	?
CC(=O)c1ccc(-c2c(C3C4C=CCCC4(C)C(=O)N3Cc3ccccc3)ccc3ccccc23)cc1 (stereo unspecified)	/	-1.3%	1.9%	/	/	/
c1cc2c(cc1-c1csc(NNC3=NCCCCC3)n1)OCCO2	-0.8%	0.1%	-1.2%	25.1µM*	28.2µM*	?
CCN(CC)c1ccc(/C=N/NC(=O)c2ccc3nc[nH]c3c2)c(O)c1	-0.9%	-7.7%	0.6%	/	3.4%	14.1µM*[quencher]
O=C(Oc1cccc(C(=S)N2CCOCC2)c1)c1cc([N+](=O)[O-])cc([N+](=O)[O-])c1	-0.5%	-1.0%	-3.7%	?	-0.7%	20µM*[quencher]
Cc1ccc(S(=O)(=O)/N=C2/NC(=O)/C(=C/c3ccccc3)S2)cc1	17.2%	1.9%	-1.2%	-5.9%	16.2%	10.9%
O=C(Nc1ccc(Br)cc1)Nc1ccccc1F	3.0%	-5.0%	-7.3%	10.6%	?	?
CC(C)C(=O)SCCCCCCC(=O)Nc1nc(-c2ccccc2)cs1	/	-1.0%	2.8%	/	/	/
CC(=O)c1cccc(Nc2nc(-c3ccccc3)cs2)c1	3.2%	-3.4%	-2.3%	?	?	7.94µM*[quencher]
Cc1nn(-c2ccccc2)c2c1C1(C(=O)N3c4c(cccc41)C(C)CC3(C)C)C(C#N)=C(N)O2 (stereo unspecified)	-6.8%	-2.8%	14.8%	?	?	?
CCN(CC)c1ccc(/C=N/NC(=O)c2cccc(S(=O)(=O)Nc3ccccc3OC)c2)c(O)c1	4.2%	-1.7%	6.6%	-12.8%	?	7.94µM*[quencher]
CC1=NN(c2nc(-c3ccccc3)cs2)C(=O)C1	29.4%	-6.2%	-6.0%	?	0.6%	?
SMILES	GoLoco inh red	TexasRed fluor	TRb-SRC2 inh	Tau ThT inhib	Tau fibril FP	Tau fluor cs
CCOC(=O)c1ccc(N2C(=O)c3[nH]nc(-c4ccc(OC)cc4)c3C2c2cccc(O)c2)cc1 (stereo unspecified)	/	-0.6%	2.7%	?	15.8µM*	?
CC(=O)NN1C(=O)/C(=C/c2ccc(Br)o2)SC1=S	43.4%	16.6%	21.5%	15.8µM*	?	?
CC[C@@H]1C(c2ccc(F)cc2)=NN(c2ccc(Br)cc2)[C@H]1C(=O)N1CCOC1=O	3.8%	2.1%	7.4%	?	8.1%	10µM*[quencher]
O=C(Nc1cccc(-c2csc(Nc3ccccc3)n2)c1)c1ccccc1	1.5%	-2.4%	-6.2%	?	2.1%	12.6µM*[quencher]
NCCCCCCCCCCNCCCN	/	-0.5%	2.4%	/	/	/
O=C(O)CCC(NC(=O)C1CCCN1C(=O)OCc1ccccc1)C(=O)O (stereo unspecified)	-20.2%	-0.4%	-2.0%	-11.3%	-11.4%	-14.7%
Cc1ccc2[nH]c3nc(CCCn4ccnc4-c4ccccc4)nnc3c2c1	/	-0.3%[11.2 µM]	0.5%[11.2 µM]	-7.9%[11.5 µM]	-1.4%[11.6 µM]	-3.5%[11.6 µM]
O=C(O)C[C@H](NC(=O)CP(=O)(O)O)C(=O)O.[NH-][C@@H]1CCCC[C@@H]1[NH-].[Pt]	7.2%[14.2 µM]	/	/	/	/	/
Cc1ccc(C)c(NC(=O)CS(=O)(=O)c2c[nH]c3ccccc23)c1	5.2%	-1.5%	-10.2%	-7.6%	-1.1%	-8.9%
